Results on six sequences are retold here after the supplement of paper PMC6555819.

What all share (assay): PBM binding z-score (relative to random genomic background probes); higher = stronger binding; sequences stand for … in GC…GCGATTGACAGCGTAGAATGAAGG
The test system of test [1] is FXR:RXRa (NR concentration 270 nM, RXRa partner concentration 90 nM). The method in brief: (§1)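 Custom Agilent 4×180K protein-binding microarrays carried double-stranded probes, each with a 34-nt variable region. These regions held direct-repeat seeds, single-nucleotide variants, half-site ablations and random human genomic background sequences. Ligand-free nuclear receptor dimers were incubated on the arrays for 1 h, antibodies against each partner (one per run) detected binding, and scanned fluorescence was regression-normalized. Binding z-scores take the random background probes as reference.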

For test [2], the system named is LXRa:RXRa (NR concentration 270 nM, RXRa partner concentration 90 nM). The method in brief: as §1
Test [3] concerns LXRa homodimer (NR concentration 270 nM). The method in brief: as §1
The test system of test [4] is LXRb:RXRa (NR concentration 270 nM, RXRa partner concentration 90 nM). The method in brief:
as §1

The subject of test [5] is LXRb homodimer (NR concentration 270 nM). The method in brief:
as §1

Test [6] deals with PPARa:RXRa (NR concentration 270 nM, RXRa partner concentration 90 nM). The method in brief:
as §1

In test [7] the test system is PPARg:RXRa (NR concentration 180 nM, RXRa partner concentration 90 nM). The method in brief: as §1
Test [8] concerns PPARg:RXRa 270nM:90nM, anti-RXR (NR concentration 270 nM, RXRa partner concentration 90 nM). In short, it runs like this:
as §1

For test [9], the system named is PPARg:RXRa 30nM:10nM, anti-RXR (NR concentration 30 nM, RXRa partner concentration 10 nM). The method in brief:
as §1

Test [10] has as its system PPARg:RXRa 90nM:30nM, anti-RXR (NR concentration 90 nM, RXRa partner concentration 30 nM). The method in brief: as §1
The test system of test [11] is PPARg:RXRa DBDmut IVT, anti-RXR (DBD mutation: RXRa K156A/R161A, NR concentration 270 nM, RXRa partner concentration 90 nM). The method in brief:
as §1

Test [12] has as its system PPARg:RXRa IVT, anti-PPARg (NR concentration 270 nM, RXRa partner concentration 90 nM). In short, it runs like this:
as §1

Test [13] deals with PPARg DBDmut:RXRa IVT, anti-PPARg (DBD mutation: PPARg1 K132A/R137A, NR concentration 270 nM, RXRa partner concentration 90 nM). In short, it runs like this:
as §1

Test [14] relates to PPARg DBDmut IVT, anti-PPARg (DBD mutation: PPARg1 K132A/R137A, NR concentration 270 nM). In short, it runs like this:
as §1

Test [15] relates to PPARg homodimer (NR concentration 180 nM). In short, it runs like this:
as §1

Test [16] relates to PXR:RXRa (NR concentration 270 nM, RXRa partner concentration 90 nM). In short, it runs like this:
as §1

Test [17] concerns PXR homodimer (NR concentration 270 nM). In short, it runs like this: as §1
Test [18] deals with RARa:RXR (NR concentration 270 nM, RXRa partner concentration 90 nM). In short, it runs like this: as §1
Test [19] has as its system RARa homodimer (NR concentration 270 nM). In short, it runs like this: as §1
The test system of test [20] is RARb:RXRa (NR concentration 270 nM, RXRa partner concentration 90 nM). The method in brief: as §1

As to ACTATTAGATGACTTAGGGCAACCGATACGACGC, the PBM binding z-score came to 0.344 in test [1]; 0.353 in test [2]; 0.702 in test [3]; 0.165 in test [4]; 1.14 in test [5]; 0.0577 in [6]. For the same sequence, the PBM binding z-score in test [7] is 1.25; in [8], 0.22; in [9] it was 0.441; in [10], 0.295; in [11] it was 0.577; in test [12], 0.319. For the same sequence, the PBM binding z-score was 1.54 in [13]; 1.42 in test [14]; 1.03 in test [15]; -0.0258 in test [16]; 0.554 in test [17]; 0.143 in test [18]. In addition, the PBM binding z-score in test [19] stood at 1.38; in test [20] it was 0.885.

Regarding TCATATAGGTAACCAGGTGAAAGTCCGTAAGTTA, the PBM binding z-score worked out at 0.67 in test [1]; 0.846 in test [2]; 0.139 in test [3]; 1.04 in test [4]; 0.073 in test [5]; 2.95 in test [6]. Further, the PBM binding z-score in test [7] is 4.7; in test [8], 4.35; in test [9] it was 4.08; in [10] it was 4.4; in [11], 5.2; in test [12], 5.99. In addition, the PBM binding z-score in test [13] worked out at 0.0685; in [14] it was 0.802; in test [15], 1.14; in test [16], 0.852; in [17] it was 0.506; in test [18], 1.06. Besides, the PBM binding z-score in test [19] was 0.583; in test [20], 1.

Consider CGAACTAGGTCATCCAGGACAGTGACTACATTGA, for which the PBM binding z-score in [1] was 4.72; in [2] it was 2.67; in [3] it was 0.428; in test [4] it was 1.91; in [5] it was -0.136; in test [6] it was 4.84. For the same sequence, the PBM binding z-score in test [7] turned out to be 7.74; in test [8] it was 6.43; in [9] it was 3.94; in [10], 6.21; in test [11], 8.16; in test [12], 8.47. In addition, the PBM binding z-score in [13] was found to be 4; in test [14], 0.771; in test [15] it was 3.18; in test [16], 1.88; in [17] it was 1.13; in test [18], 2.32. Also, the PBM binding z-score was 0.438 in test [19] and 3.95 in test [20].

In the case of ACTAGTTGGTCGGCTGAGGTCACACACAATTCGG, the PBM binding z-score in [1] came to 3.37; in test [2] it was 2.69; in test [3] it was 1.73; in [4], 2.93; in test [5] it was 0.679; in test [6] it was 3.59. Also, the PBM binding z-score in [7] is 1.43; in test [8], 2.08; in test [9] it was 0.45; in test [10], 1.51; in [11], 0.828; in test [12] it was 2.09. For the same sequence, the PBM binding z-score in test [13] was determined as 0.508; in test [14] it was 0.979; in test [15], 2.33; in test [16] it was 5; in test [17], 2.11; in test [18] it was 4.72. In addition, the PBM binding z-score stood at 1.23 in test [19] and 3.08 in test [20].

TCTCCTAGGTCAACGATGGTCAGCTAATCTGCTA: the PBM binding z-score came out at 4.13 in test [1]; 3.59 in test [2]; 0.622 in [3]; 2.49 in [4]; 0.781 in [5]; 3.76 in test [6]. The PBM binding z-score in test [7] was 2.68; in test [8], 3.76; in [9], 3.64; in [10], 3.51; in test [11], 4.1; in test [12], 4.22. Further, the PBM binding z-score is 0.539 in test [13]; 1.02 in [14]; 2.22 in test [15]; 2.36 in [16]; -0.309 in test [17]; 2.66 in [18]. In addition, the figures for the PBM binding z-score in test [19] and in test [20] were 0.663 and 4.28, respectively.

In the case of CGTCCAAGGACATAGGAGGTCAGTGAAGACAGAT, the PBM binding z-score in test [1] is 1.5; in test [2], 1.47; in test [3] it was 1.23; in test [4] it was 1.26; in test [5], -0.58; in test [6], 2.02. The PBM binding z-score in test [7] stood at 0.76; in [8] it was 0.564; in [9], 0.000734; in test [10], 0.268; in test [11] it was 0.24; in test [12], 1.36. Further, the PBM binding z-score is -0.861 in [13]; -1.72 in test [14]; 1.48 in [15]; 2.07 in test [16]; 0.81 in [17]; 2.11 in test [18]. Besides, the PBM binding z-score amounted to 0.692 in test [19] and 2.76 in test [20].
